# Pf growth 96h – Primary qHTS for delayed death inhibitors of the malarial parasite plastid, 96 hour incubation; 320,000 compounds, 6.9% hits; Potency, µM (doses to about 28.7 µM), without a hit: at the top dose activity change, negative = inhibition, usual class: inhibitors; P. falciparum luciferase reporter growth, 96 h; note: % is set by controls: 0 for no effect and ±100 for the full control effect
#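 Readout is luminescence from an integrated firefly luciferase in P. falciparum. Red cells, 2% hematocrit and 0.05% parasitemia final, were cultured with compound through two parasite generations (96 hours) at 37 C, 5% CO2.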
# NS1 inh – qHTS Assay for Inhibitors of Influenza NS1 Protein Function. Potency, µM (titrated, usually from 46.1 µM), for inactives: at the highest dose activity, positive = more growth. 270,000 compounds, 0.4% hits. AID 2326, 2010; calls by dose curve; note: actives are rising curves; nearly all actives have a fitted effect of over 50% in size
#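 A cell-based growth assay was used: compounds that relieve NS1-induced slow growth of budding yeast raise OD600. Assay medium was yeast nitrogen base with ammonium sulphate and -URA supplement, pH 6.0, with 2% galactose.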
# Pf growth 48h – Primary qHTS for delayed death inhibitors of the malarial parasite plastid, 48 hour incubation | P. falciparum luciferase growth in erythrocytes, 48 h | Potency, µM (top dose mostly 28.7 µM), for the others: at the top dose activity change, negative = inhibition, hits mostly inhibitors | 310,000 compounds, 5.9% hits | AID 504832, 2011; note: % is set by controls: 0 for no effect and ±100 for the full control effect
#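 Parasite viability was followed by luminescence of a genomically integrated firefly luciferase. Cultures held 0.1% parasitemia at 2% hematocrit (final), incubated under 5% CO2 at 37 C.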
# HCV inh – qHTS Assay for Inhibitors of Hepatitis C Virus (HCV); Huh7.5.1 HCVcc-Cre infection, luciferase reporter, 44 h; Potency, µM (top dose mostly 41.8 µM), for the others: at the highest dose activity change, negative = inhibition, hits mostly inhibitors; 340,000 compounds, 3.4% hits; AID 651820, 2012; note: % is set by controls: 0 for no effect and ±100 for the full control effect
#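 Infectious HCVcc-Cre (~0.5 moi) was added to cells just after compound, with cells seeded 4 h earlier at 1,000 per well. Luciferase activity after 44 h culture reported infection; substrate was incubated 15 min at room temperature before reading.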
# AMA1-RON2 inh – qHTS for Inhibitors of AMA1-RON; Towards Development of Antimalarial Drug Lead: Primary Screen | 360,000 compounds, 0.2% hits | Plasmodium falciparum AMA1 (3D7) - RON2 peptide interaction | AlphaScreen AMA1-biotinylated RON2 peptide binding | AID 720542, 2013 | Potency, µM (titrated, usually from 58.2 µM), without a hit: at the highest dose activity change, negative = inhibition, most hits filed as inhibitors;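 note: 0% = vehicle wells and -100% = peptide control; nearly all actives have a fitted effect of over 45% in size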
#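 AMA1 (3D7) with his tag at 25 nM final met compounds first, then biotinylated RON2 peptide at 25 nM; detection used donor plus acceptor beads, 10 µg/mL apiece, read by AlphaScreen after 30 min at room temperature.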
# SARS PLP yeast – qHTS of Yeast-based Assay for SARS-CoV PLP; Potency, µM (doses to about 32.9 µM), without a hit: top-dose activity, positive = growth rescue, hits mostly activators; S. cerevisiae expressing SARS-CoV PLpro, growth rescue; AID 485353, 2010; 330,000 compounds, 0.19% hits; calls by dose curve; note: 0% is about no effect; nearly all actives have a fitted effect of over 55% in size
# * = called active by the depositor; ? = inconclusive; · = not tested or not shown; ! = a repeat was not active. Compounds with a hit are over-represented: about 12% of the library has one in this group of screens. Unless noted, calls come from the whole dose curve; as a rule, active = well fitted curve in the direction sought with a large enough effect; inconclusive = small, poorly fitted or top-dose-only effect, or another doubt; inactive = no such curve, though single readings can be large; an effect the other way counts as inactive or inconclusive. Potency is the fitted concentration of half-maximal effect.
SMILES,Pf growth 96h,NS1 inh,Pf growth 48h,HCV inh,AMA1-RON2 inh,SARS PLP yeast
CCOC(=O)c1c(NC(=O)CSc2nnc(-c3cccc(C)c3)n2CC)sc(C(C)=O)c1C,-23%,18%,11%,3.5µM*,-13%,-7%
COc1ccccc1NS(=O)(=O)c1cccc(-n2c(O)c(C=Nc3ccccc3C(=O)O)c3ccccc3c2=O)c1,-19%,?,-5%,-26%,-11%,6%
CC(SCc1ccccc1)C(=O)Nc1ccccc1F (stereo unspecified),0.93µM*,-1%,33%,10%,-1%,3%
COc1ccc(-c2csc(N(CCCN3CCOCC3)C(=O)CCl)n2)cc1,68%,-8%,1%,-6%,-7%,0%
CN(C)CC/C=C1\c2cc(Cl)ccc2Sc2cc(F)c(F)cc21,·,·,·,11µM*,-15%,·
COCC(=O)N(Cc1nc2ccccc2c(=O)[nH]1)Cc1cccs1,?,3%,15%,11%,103%,8%
CCN(Cc1ccc(OC)c(F)c1)C(C)C(=O)Nc1ccc(S(=O)(=O)N2CCCC2)cc1 (stereo unspecified),?,·,10µM*,?,5%,1%
O=C(CC1CCCC1)N1CCN(S(=O)(=O)c2cccc(F)c2)CC1,·,·,·,9%,27%,·
CC(NC(=O)COC(=O)CCN1C(=O)C2CC=CCC2C1=O)c1ccc(Br)cc1 (stereo unspecified),-6%,·,11%,17%,7%,-2%
O=C(NCCCn1ccnc1)Nc1cccc(Cl)c1,-9%,1%,4%,20%,25µM*,1%
O=C(NC(=S)Nc1ccccc1N1CCOCC1)c1ccc(-c2ccccc2F)o1,15µM*,0%,6%,-4%,2%,1%
Cc1nc2c(ccc3nc(NC(=O)Cc4cccc5ccccc45)sc32)s1,?,14%,?,?,-5%,-10%
NC(=O)[C@H](Cc1cc2ccccc2s1)NC(=O)[C@@H]1CC2(CC(c3cccc(NC(=O)[C@@H]4CCC(=O)N4)c3)=NO2)CN1C(=O)/C=C/c1c(F)cccc1Cl (stereo partly specified),2.9µM*,?,4.1µM*,-11%,-11%,-7%
Cc1ccc(S(=O)(=O)N2CCN=C2SC(C)c2ccccc2)cc1 (stereo unspecified),?,-6%,-4%,?,7%,-5%
CCOc1ccc(CCNC(=O)c2cn(C)c3ccc(S(=O)(=O)N4CCOCC4)cc3c2=O)cc1OCC,?,11%,12µM*,-18%,6%,-2%
CCN1CCN(Cc2ccc(NC(=O)Nc3ccccc3)cc2)CC1,-11%,-15%,-23%,-1%,0%,-4%
CSc1cccc(NC(=O)c2ccc(CN3CCc4ccccc4C3)cc2)c1,3%,-53%,4.1µM*,8.9µM*,-10%,-4%
Cc1ccc(S(=O)(=O)N(CC(=O)NCc2ccc(F)cc2)C(=O)N2CCN(C)CC2)cc1,24%,·,0%,32%,21%,-3%
C/C=C/C=C/C(=O)N1CC[C@]23c4ccccc4N[C@H]4N(C)c5cccc6c5[C@]42CCN([C@H]6C2OC2(C)C)[C@H]13 (stereo partly specified),38%,-22%,12µM*,?,?,-1%
Oc1ccc(COCc2ccccc2)c2cccnc12,4.1µM*!,-93%,3.3µM*,5µM*,?,-3%
COC(=O)[C@@H]1CCCN1Cc1c(C(=O)N2CCCCC2)nc2c(C)cccn12,8.3µM*,4%,-8%,0%,3%,-1%
Cc1ccc(Nc2nc(N)nc(CN3CCN(c4ccccc4)CC3)n2)cc1Cl,?,-74%,?,?,-9%,-1%
COc1ccc(NC(C)=O)cc1NC(=O)c1ccc(C#N)cc1,-5%,·,-1%,23%,44%,2%
CCCCC(CCc1ccccn1)C(=O)c1ccccc1 (stereo unspecified),·,·,·,14%,-1%,·
Cc1ccc(Oc2nc(-c3ccccc3)ncc2S(=O)(=O)c2ccc(C)cc2)cc1,-2%,5%,-28%,5.6µM*,32%,1%
SMILES,Pf growth 96h,NS1 inh,Pf growth 48h,HCV inh,AMA1-RON2 inh,SARS PLP yeast
COc1ccc(CCNCc2ccccc2)cc1,9%,?,-8%,4%,-28%,2%
CN(C)c1ccc(NC(=O)CC2NCCNC2=O)cc1 (stereo unspecified),0.21µM*,3%,12%,22%,4%,·
CN1CCN(C(=O)/C(=C/c2ccccc2)c2ccccc2)CC1,·,2%,-1%,10%,-13%,5%
O=C(O)c1cccc(NC(=O)c2cccc(S(=O)(=O)N3CCc4ccccc4C3)c2)c1,43%,15%,12%,14%,-1%,1%
O=c1c2c(nc3c(-c4ccc(Cl)cc4)c[nH]n13)CCCC2,5%,-15%,4.7µM*,?,2%,13%
C=CC[C@H](N)C(=O)O,·,-4%,·,·,·,·
CCOC(=O)c1c(C)[nH]c(C(=O)CN2C(=O)NC3(CCCC3)C2=O)c1C,55%,0%,27%,-27%,-6%,0%
CSc1ncccc1C(=O)OCC(=O)c1cccc(Br)c1,38%,·,2%,?,0%,2%
COC(=O)CSc1nc(C(C)C)nc2ccccc12,-2%,-88%,-1%,5%,12%,1%
CC(NC(=S)NCc1ccccc1)C12CC3CC(CC(C3)C1)C2 (stereo unspecified),5%,-1%,?,10%,-2%,1%
CC(C)(C)c1ccc(-c2csc(NNC3=NCCCCC3)n2)cc1,·,2%,10µM*,25µM*,-27%,-8%
CCn1cc(C(=O)NCc2ccccc2OC)c(=O)c2cc(S(=O)(=O)N(C)C)ccc21,10µM*,-13%,?,14µM*,0%,2%
COC1=Nc2ccccc2/C=C\c2ccccc21,·,·,·,·,4%,·
COc1ccc(Cl)cc1NC(=O)C1CCCN(S(C)(=O)=O)C1 (stereo unspecified),10%,11%,4%,-26%,0%,-3%
CCOC(=O)c1nnn(-c2nonc2N)c1CN1CCc2ccccc2C1,·,-34%,-17%,-3%,9%,-7%
O=C(N/N=C/c1cccs1)c1cncc(Br)c1,-5%,·,?,6%,7%,-1%
COc1ccc(NC(=O)Nc2c[nH]c(=O)[nH]c2=O)cc1,2.6µM*,-1%,·,-3%,2%,12%
Cc1cc(C)cc(NCCC#N)c1,61%,0%,38%,15%,8%,0%
CCC1CCCCN1CCCNC(=O)c1ccc2c(=O)n(Cc3ccc(OC)cc3)c(=O)[nH]c2c1 (stereo unspecified),?,-4%,·,14µM*,-7%,0%
